Laboratory results reported in PMC4336329 (PLoS ONE, 2015).
In all, about 310,000 compounds went through this assay and about 14,000 (4.5%) showed an effect of 50% or more. The effect is printed as a negative number. Only a selection was taken, and strong results are over-represented in it overall.

Each molecule was assayed against human ether-à-go-go-related gene (hERG) potassium channel (human, UniProt Q12809) (assay: primary screen, population patch clamp on CHO cells stably expressing hERG; higher = less effect of the substance).
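Note: peak tail current of the secondary pulse compared with the same well before compound.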

human ether-à-go-go-related gene (hERG) potassium channel, sequence (Q12809 whole entry, looked up): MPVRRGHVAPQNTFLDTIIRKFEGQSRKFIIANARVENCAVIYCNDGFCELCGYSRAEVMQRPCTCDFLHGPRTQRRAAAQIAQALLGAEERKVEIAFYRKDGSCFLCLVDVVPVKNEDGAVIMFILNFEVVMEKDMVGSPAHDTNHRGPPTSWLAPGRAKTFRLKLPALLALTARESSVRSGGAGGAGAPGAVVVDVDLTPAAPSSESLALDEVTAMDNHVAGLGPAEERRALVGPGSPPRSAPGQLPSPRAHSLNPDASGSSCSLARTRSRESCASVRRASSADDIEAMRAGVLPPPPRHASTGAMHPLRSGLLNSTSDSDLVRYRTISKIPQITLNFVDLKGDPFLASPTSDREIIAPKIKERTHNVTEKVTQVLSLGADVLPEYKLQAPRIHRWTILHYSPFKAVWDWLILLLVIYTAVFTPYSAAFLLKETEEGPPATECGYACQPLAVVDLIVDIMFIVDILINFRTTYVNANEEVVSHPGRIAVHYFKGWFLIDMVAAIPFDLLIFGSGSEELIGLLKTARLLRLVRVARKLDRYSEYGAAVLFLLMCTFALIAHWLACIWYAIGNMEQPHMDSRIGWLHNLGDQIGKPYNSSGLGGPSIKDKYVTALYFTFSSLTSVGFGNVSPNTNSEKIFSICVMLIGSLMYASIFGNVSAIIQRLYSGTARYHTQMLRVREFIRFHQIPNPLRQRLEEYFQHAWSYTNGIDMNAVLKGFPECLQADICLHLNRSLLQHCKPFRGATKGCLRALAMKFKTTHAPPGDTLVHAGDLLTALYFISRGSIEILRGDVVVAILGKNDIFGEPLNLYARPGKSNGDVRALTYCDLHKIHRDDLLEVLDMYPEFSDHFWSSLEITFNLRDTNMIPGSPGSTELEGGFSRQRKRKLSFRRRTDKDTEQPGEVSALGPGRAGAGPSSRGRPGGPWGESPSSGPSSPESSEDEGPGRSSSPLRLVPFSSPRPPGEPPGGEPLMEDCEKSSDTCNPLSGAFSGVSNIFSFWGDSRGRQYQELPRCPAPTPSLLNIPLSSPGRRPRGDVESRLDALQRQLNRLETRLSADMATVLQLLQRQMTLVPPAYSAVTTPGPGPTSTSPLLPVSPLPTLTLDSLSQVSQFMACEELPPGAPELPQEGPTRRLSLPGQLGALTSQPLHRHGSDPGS

Structure (SMILES)	hERG current change (%, negative = inhibition) at 10uM [%]
Cc1cccc(Oc2ncc(-c3ccc(Cl)cc3)cn2)c1	5.22
Cc1ccc(NC(=O)c2ccco2)c(NC(=O)Cc2cccs2)c1	-2.72
CN1/C(=C\C(=S)NC(=O)c2ccccc2Cl)C(C)(C)c2ccccc21	23.6
CCOC(=O)C1=C(COc2ccc(F)cc2Cl)NC(=O)NC1c1cc(C)ccc1C (stereo not drawn)	10.6
CCC(OC(=O)c1nsc(Cl)c1Cl)C(=O)NCCc1ccccc1 (stereo not drawn)	16
CCCCC[C@H]1CN(Cc2ccccc2)C(=O)[C@@H]1CC(=O)NCc1ccc(OC)cc1	-56.4
O=C(c1ccc(Cl)cc1)C1CCN(C(=O)NC2CCCCC2)CC1	-6.29
Cc1ccnc(NC(=O)c2oc3ccccc3c2C)c1	24.7
COc1ncnc2c1ncn2CC1COC(C)(C)O1 (stereo not drawn)	15.9
CSc1cccc(NS(=O)(=O)c2ccc(-c3coc(C)n3)cc2)c1	22.6
CCN(CC)S(=O)(=O)c1ccc(N2CCCC2)c(NC(=O)C2=COCCO2)c1	-40
Cc1c(CN2CCC(CO)(CCOc3ccccc3)CC2)[nH]c2ccc(Cl)cc12	-71
COc1cc(OC)cc(C(=O)NNC(=S)NC(=O)c2cccnc2)c1	14.4
CCOc1ccccc1-n1c(=O)c2ccccc2c2ccccc2c1=O	-6.99
COc1ccc(CN(C)CC2CCCN(CCc3ccc(Cl)cc3)C2)cc1OC (stereo not drawn)	-88.5
COc1cccc(-n2cc(CNCc3cn(C)nc3-c3ccccc3F)cn2)c1	-19.3
CCOP(=O)(c1ccccc1)c1nc(-c2ccccc2C)oc1N1CCCCC1 (stereo not drawn)	0.633
N#CCOC(=O)C1CSC2(c3ccc(Br)cc3)CCC(=O)N12 (stereo not drawn)	8.43
N#Cc1ccc(OCC(O)CS(=O)(=O)c2ccccc2)cc1 (stereo not drawn)	-21
COC(=O)C(C)Oc1ccc2c(c1)O/C(=C\c1cccc(Br)c1)C2=O (stereo not drawn)	-46.9
COc1ccc(CCNc2cc(C)nc3c(-c4ccc(Cl)cc4)c(C)nn23)cc1OC	15.5
Cn1c(SCC(=O)Nc2ccccc2)nnc1C(F)(F)F	32.6
O=C(Nc1cc(Cl)cc(Cl)c1)N1CCCN(Cc2ccccc2)CC1	-76.3

Structure (SMILES)	hERG current change (%, negative = inhibition) at 10uM [%]
COc1ccc(CC(=O)Nc2c3c(nn2-c2cccc(Cl)c2)CS(=O)(=O)C3)cc1	-51.7
COc1ccccc1-n1cnc2sc(C)c(C)c2c1=O	5.71
Cc1cc(NCCCN)nc(-c2ccccc2O)n1	10
CCCCN(CC)CCCNC(=O)c1cn(-c2ccc(OC)cc2)c(=O)c2ccccc12	-56.5
COC(=O)c1ccc(N2CCCCC2)c(NC(=O)c2ccco2)c1	-45.8
O=C(CN1CCN(C(=O)C2CCCO2)CC1)Nc1ccc(Cl)cc1 (stereo not drawn)	-40.9
Cc1cccc(NS(=O)(=O)c2cccc(C(=O)NCC(C)(C)N3CCOCC3)c2)c1	4.99
O=C(c1ccc([N+](=O)[O-])cc1)N1CCN=C1SCc1ccccc1	-72.2
CCOc1ccc(CN2CCN(Cc3cccc4nonc34)CC2CCO)cc1 (stereo not drawn)	-77.1
CCCc1cc(-n2ccnc2C)n2c(nc3ccccc32)c1C#N	0.616
COc1ccc(C(=O)COC(=O)CN2C(=O)C3C4CCC(C4)C3C2=O)cc1 (stereo not drawn)	-17.9
C=CCn1c(O)c(C(C)=NCCCN(C)C)c(=O)[nH]c1=O	5.49
O=C(NCCS(=O)(=O)N1CCN(c2ccc(F)cc2)CC1)c1ccco1	-62.2
CC1(C)c2[nH]c3ccccc3c2C[C@H]2C(=O)N(N)CC(=O)N21.Cl	19
Cc1cccc(N2CCN(C(=O)CC(NC(=O)c3ccccc3)c3ccccc3)CC2C)c1 (stereo not drawn)	-47.1
Cc1ccc(C(=O)Nc2cccc(C(F)(F)F)c2)cc1Nc1ncnc2nc[nH]c12	-60.2
CC(=O)N1CCN=C1SCc1ccccc1	19.1
CCn1cc(CN2CCC(Oc3ccc(C(=O)N4CCCCC4)cc3)CC2)cn1	-5.09
Fc1ccc(-c2nnc(Cc3nnc(-c4ccc(F)cc4)o3)o2)cc1	10.8
CCN(Cc1nc2cc(Cl)ccc2c(=O)[nH]1)C(=O)c1cccc(NC(=O)c2cccs2)c1	-24.7
O=C(Nc1ccccc1)N1CCCN(c2nccc(C(F)(F)F)n2)CC1	-5.36
O=c1[nH]c([N+](=O)[O-])nn1C(c1ccccc1)c1ccccc1	-13.7
CCCCOC(=O)c1ccc(NC(=O)C(=O)NCc2ccncc2)cc1	-8.29

Structure (SMILES)	hERG current change (%, negative = inhibition) at 10uM [%]
Clc1ccccc1CN1CCN(c2ccccc2Cl)CC1	16
CN(CC(O)COc1ccccc1F)C1CCCCC1.Cl (stereo not drawn)	2.08
COc1ccc(CC(=O)NCc2nnc(SCC(=O)Nc3ccc(OC)cc3)n2C)cc1	4.08
CCOC(=O)c1nc2ccccc2c(C)c1C.Cl	-5.73
CC1=NNC(=O)C1C(c1cccc(O)c1)C(C#N)C#N (stereo not drawn)	14.3
CN1C2C=C(N(CCc3c[nH]c4ccccc34)C(=O)c3ccc(Cl)cc3)CC1CC2.Cl (stereo not drawn)	-67
COc1ccc(-c2[nH]ncc2CN2CCN(c3ccc(F)cc3)CC2)cc1	-45.7
O=C(C[n+]1cc(-c2ccc(F)cc2)n2c1CCC2)Nc1nc(-c2ccc(F)cc2)cs1.[Cl-]	-76.7
COc1ccc(CCNC(=O)C2CC3Cn4c(nc5cc(Cl)c(Cl)cc54)C3N2C)cc1 (stereo not drawn)	-23.5
COc1cc(CNCCN(C)C)ccc1OCc1c(F)cccc1Cl.Cl	-19.6
O=C(Nc1ccc(S(=O)(=O)N2CCOCC2)cc1)c1ccc(F)cc1	-6.51
CCOCc1c(C(=O)NC2CCCCCC2)oc2ccccc12	8.56
COc1ccc(CN2CCCC(CO)(Cc3cccc(Cl)c3)C2)cc1OC (stereo not drawn)	-63.2
COc1cc(C(=O)OCC(=O)Nc2ccc(SC(F)F)cc2)cc(OC)c1OC	-55.7
Cc1nc(N)nc(COc2ccccc2)n1	16.6
COc1ccc2c(c1)c(C(=O)N/N=C/c1ccc(Cl)cc1)c(C)n2C	-58.6
CCN(Cc1ccccc1)S(=O)(=O)c1ccc(C(=O)N(CCCN(C)C)c2nc3ccc(F)cc3s2)cc1.Cl	-12.6
CC(C)CCNC(=O)[C@H](Cc1ccccc1)N1Cc2ccccc2C1=O	-11.6
O=C(NCCCN1CCOCC1)C1CCN(S(=O)(=O)c2cccc(C(F)(F)F)c2)CC1	-9.45
CCCSc1nnc2n(C)c(=O)c3c4c(sc3n12)CCC4	-71.5
CSc1ccc(CN2CCN(CC=C(C)C)C(CCO)C2)cc1 (stereo not drawn)	-46.2
COc1ccccc1OCc1ccc(C(=O)N(C)c2ccccc2)o1	7.76
CCN(CC)CCn1c(NC(=O)c2ccc(Cl)cc2)nc2ccccc21	-31.5

Structure (SMILES)	hERG current change (%, negative = inhibition) at 10uM [%]
O=C(OCC(=O)N1CCN(C(=O)c2ccco2)CC1)c1cccc(S(=O)(=O)N2CCc3ccccc32)c1	-84
CC(CNC(=O)c1ccc(Br)o1)NC(=O)c1ccc(Br)o1 (stereo not drawn)	-0.676
COc1cccc(CNc2nc3nc(C)cc(C)n3n2)c1	-15.6
CCOc1ccc(NC(=S)NCCCN2CCN(C3CCCCC3)CC2)cc1	-47.2
O=C(Nc1ccccc1)C1=C[C@@H](c2coc3ccccc3c2=O)C[C@@H](OCCCCO)O1	-41.1
CCOc1ccc(NC(=S)NC(C)C(c2ccccc2)N2CCN(C)CC2)cc1 (stereo not drawn)	-58.5
O=C(NCCc1ccccc1)/C(=C\c1ccc([N+](=O)[O-])cc1)NC(=O)c1ccc(Br)cc1	-37.8
COc1ccc(C(=O)N2CCN(c3ccc(C)cc3)CC2)cc1OC	-21.8
CC(C)(C)NC(=O)C(c1ccco1)N(C(=O)Cn1nnc(-c2ccc(F)cc2)n1)c1ccccc1 (stereo not drawn)	-17.5
CCc1cc2c(=O)n(CCCOC)c(SCC(=O)Nc3oc(C)c4c(C)n[nH]c(=O)c34)nc2s1	-1.43
COC(=O)c1sccc1NC(=O)CC1NCCNC1=O (stereo not drawn)	0.0435
Nc1ccc2c(c1)C(=O)Cc1ccccc1S2	9.05
O=C(CCCOc1ccccc1)N1CCc2ccccc2C1	0.877
CCOC(=O)C1CCN(S(=O)(=O)c2ccc(OC)c(C(=O)N3CCCCCC3)c2)CC1	-12.5
O=C(Cn1cnc2c(nnn2Cc2ccccc2)c1=O)NCc1ccccc1Cl	5.76
O=[N+]([O-])c1ccc2c(c1)C(N1CCOCC1)/C(=C/COc1ccc(F)cc1)O2 (stereo not drawn)	-26
Clc1ccc2c(c1)C(c1ccccc1Cl)=NCc1nncn1-2	-4.37
COc1ccc(C(CNC(=O)COc2ccccc2C)N2CCCC2)cc1 (stereo not drawn)	-40.8
CCN1CCN(c2ccc(S(=O)(=O)N3CCCCC3)cc2NC(=O)Cc2c(F)cccc2Cl)CC1	-8.09
C/C(=N\NC(=O)c1cccc(S(=O)(=O)N2CCCC2)c1)c1ccco1	14.1
COc1cccc(N2CCN(C(=O)c3nc4nc(C)cc(C)n4n3)CC2)c1	7.28
